In the OligoGym collection:
Further: reference of the scale not given here.

The sequences below were run against GYG1 (assay: pooled miR-30 sensor sort-seq; sequence = guide strand). Settings: shRNA.
TTTAATGAAAACCTCTAGCAAC gave a sensor-assay potency score (higher = more potent) of -1.05. With TTGCTCAGAAGCAAGATGCAAC the sensor-assay potency score (higher = more potent) was -0.936. TACAGAACTGAACAAAAGCATT was tested, and the sensor-assay potency score (higher = more potent) was -1.48. TTTAAGAACTGATACAGCCATC was tested, and the sensor-assay potency score (higher = more potent) was -1.1. With TTGAAGCAGAGGTAAAACGTTG the sensor-assay potency score (higher = more potent) was -0.811. For TTACATATGAGCAGGTGTCTTT, the sensor-assay potency score (higher = more potent) was -0.417. For TAACCATCAGAGAACACACTGC, the sensor-assay potency score (higher = more potent) was 0.344. TACTGTGTAAGCGACCAGCAGT showed a sensor-assay potency score (higher = more potent) of -0.399. TAACAGACTTTTCTCAACCCAG was tested, and the sensor-assay potency score (higher = more potent) was -0.49. TCTAGCAACTGTAACAGACTTT showed a sensor-assay potency score (higher = more potent) of -0.0429. TTACTGTACACAGAAAACTGGT was tested, and the sensor-assay potency score (higher = more potent) was -0.292. TTAATATCTTGAGTTTCCCTTA showed a sensor-assay potency score (higher = more potent) of -0.312.

These sequences were tested against H2AFZ in the same assay as above. Settings: shRNA.
For TTTGTCTTGGCCTTTCCGGAGT, the sensor-assay potency score (higher = more potent) was -0.897. In the case of TAGATTTTAGGTGTCGATGAAT, the sensor-assay potency score (higher = more potent) is reported as -1.16. In the case of TTTGAAGCCACAGTAACACTTA, the sensor-assay potency score (higher = more potent) is reported as 0.62. Sequence TAGCAAGTTGCAAGTGACGAGG has a sensor-assay potency score (higher = more potent) of -0.877. TTTAGGTGTCGATGAATACGGC gave a sensor-assay potency score (higher = more potent) of -0.619. TTGAACTTATCCACCAGAGTGG gave a sensor-assay potency score (higher = more potent) of -0.27. In the case of TAAACTTCCAACTTGCTCAAAT, the sensor-assay potency score (higher = more potent) is reported as -0.831. TTTACCTTTAAGTCTTTTGATG was tested, and the sensor-assay potency score (higher = more potent) was -0.972. Work on TTAAACTTCCAACTTGCTCAAA yielded a sensor-assay potency score (higher = more potent) of -1. TTAGGTGTCGATGAATACGGCC gave a sensor-assay potency score (higher = more potent) of -0.494. ATAATGTCTGTACAAAACCAAA showed a sensor-assay potency score (higher = more potent) of -1.91.
